Source: PubChem (Columbia University Molecular Screening Center)
Shown are actives, neighbours in structure and some others; about 1.1% of the full set was active somewhere.
E-sel TNF inh – blocks E-selectin expression induced by TNF alpha; HUVEC TNFa-induced E-selectin immunofluorescence, high content; inhibition, % at 2 µM; 0.71% of 120,000 active; AID 1246;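 active means inhibition above the batch mean plus 3 SD, and confirmed as a hit on visual image review, cut at about 43% in these data; inconclusive means passes the inhibition cutoff but fails visual image review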;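 further: 0% = TNF-stimulated DMSO wells and 100% = unstimulated control wells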
VCAM1 TNFa inh – reduces TNF alpha induced VCAM1 expression in HUVEC; 0.48% of 95,000 active; inhibition, % at 2 µM; HUVEC TNFa-induced VCAM-1 immunofluorescence, high-content imaging;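 active means inhibition above the batch mean plus 3 SD, with images confirmed as a hit by eye, cut at about 37% in these data; inconclusive means inhibition above that limit but hit not confirmed in images; inactive means inhibition not above that limit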;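 further: 0% = TNF-stimulated DMSO wells and 100% = unstimulated control wells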
TNFa cytotox – HUVEC cytotoxicity counter-screen, TNF alpha stimulated. 0.17% of 93,000 active. HUVEC TNFalpha-stimulated, Hoechst cell count, imaging. cell count reduction, % at 2 µM. AID 848;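 active means cell count reduction exceeding the screen mean by over 5 SD, scaled to untreated wells per plate, cut at about 78% in these data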;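 further: cells counted after 24 h of TNF alpha exposure following the 1 h pretreatment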
F-actin modifier – alters cytoskeleton assembly in HUVEC cells; inhibition, % at 2 µM; AID 836; HUVEC TNFa F-actin phalloidin imaging, high content; 0.18% of 91,000 active;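 active means inhibition above the batch mean plus 3 SD and confirmed as a hit by visual image inspection, cut at about 30% in these data, passing the limit was not always enough; inconclusive means above the inhibition threshold but rejected on visual inspection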
* marks the source's active call; other numbers are inactive results; ? = inconclusive; nt = no result given.

SMILES | E-sel TNF inh | VCAM1 TNFa inh | TNFa cytotox | F-actin modifier
COc1ccc(NC(=O)/C(Cl)=C(/Cl)S(=O)Cc2ccc(Cl)cc2)cn1 (stereo not given) | 100* | nt | nt | nt
COc1ccc2nc(Cl)c(C#N)cc2c1 | 0 | nt | nt | nt
COc1ccc(-c2cc(C(=O)Nc3cnn(Cc4ccccc4C)c3)no2)cc1OC | 78* | -4 | -21 | 5
O=C(Nc1cccnc1)c1ccccc1O | -3 | 10 | -14 | 9
Cc1nc2scc(-c3ccccc3)c2c(=O)n1N | nt | 2 | 0 | -20
CC1(C)CC(=O)c2cc(C(=O)NC3CCSC3=O)c(=O)n(-c3ccccc3)c2C1 (stereo not given) | 14 | -6 | -1 | 46
C[C@@H]1CC[C@@]2(O[C@H](CCO)C[C@@H](O)[C@@H]2O)O1 | 64* | nt | nt | nt
CCN(CC)C(=O)c1ccc2c(c1)nnn2C | 15 | nt | nt | nt
Cc1ccc(-n2c(=O)c3c4c(sc3n(Cc3cc(=O)n5ccccc5n3)c2=O)CCC4)cc1C | 90* | nt | nt | nt
CCCCN(CCCC)S(=O)(=O)c1ccc(NC(=O)c2cccs2)cc1 | 85* | 2 | 2 | 15
CN(Cc1ccccc1)S(=O)(=O)c1ccc(NC(=S)NC(=O)C2CCCC2)cc1 | -3 | 48* | 16 | 6
COc1ccccc1CNC(=O)CSc1nnc2ccc(-c3cccnc3)nn12 | 84* | nt | nt | nt
O=C(Cc1csc(Nc2nc(=S)[nH]c3ccccc23)n1)N1CCN(c2cccc(C(F)(F)F)c2)CC1 | 8 | nt | nt | nt
COc1ccc(CN2C(=O)[C@@H]3C(c4ccc(F)cc4)=NO[C@@H]3C2=O)cc1 | -6 | 92* | nt | 36
O=C(Cc1ccc(Br)cc1)N(Cc1ccccc1)c1ccccn1 | 20 | nt | nt | nt
COc1ccc(C2(CNC(=O)c3cc([N+](=O)[O-])cc([N+](=O)[O-])c3)CCCC2)cc1OC | 63* | nt | nt | nt
COc1ccc(Br)cc1C(=O)Nc1ccc(O)cc1 | -11 | -4 | 0 | 10
COc1ccc(C2=NN(CN3C(=O)C(=O)c4ccccc43)C(c3ccc(OC)cc3)C2)cc1 (stereo not given) | 20 | nt | nt | nt
CC(C)NC(=S)N1CCN(c2ncccn2)CC1 | -8 | nt | nt | nt
COc1ccccc1NC(=O)COC(=O)c1ccccc1C(=O)N1CCN(c2ccccc2)CC1 | 49 | nt | nt | nt
O=C(Cc1cccs1)NCc1ccccc1 | -35 | nt | nt | nt
COc1ccc(-c2noc(CCC(N)=O)n2)cc1OC | 80* | -13 | 12 | 12
COc1cc(C(=S)N2CCCC2)cc(Cl)c1OCC(=O)Nc1ccc(C)cc1C | -1 | nt | nt | nt
Cc1ccc(S(=O)(=O)N(CC(=O)NCc2ccco2)Cc2ccc(F)cc2)cc1 | -26 | nt | nt | 100*
Cc1ccc(Nc2nc(CSc3nnnn3C)cs2)cc1 | 15 | 96* | -25 | 23
SMILES | E-sel TNF inh | VCAM1 TNFa inh | TNFa cytotox | F-actin modifier
CCCn1nnc(NC(=O)c2cccc(OCC)c2)n1 | 11 | 7 | -18 | -3
O=S(=O)(c1ccc(Cl)cc1)n1nnc2ccccc21 | 11 | -3 | 13 | -14
COc1ccc(/C=C/C(=O)c2cc(F)ccc2OC(=O)c2ccccc2)cc1OC | nt | 97* | 76 | -45
COc1cccc(NC(=S)N2CCC(N(C)CC3CCCO3)CC2)c1 (stereo not given) | -7 | nt | nt | nt
CCOC(=O)c1c(NC(=O)CSc2ncnc3[nH]ncc23)sc2c1CCC(C)C2 (stereo not given) | -3 | nt | nt | nt
O=C(Cn1cc(C(=O)C(F)(F)F)c2cc(Br)ccc21)N1CCOCC1 | 61* | nt | nt | nt
O=C(CC(c1ccccc1)c1ccccc1)NCC1CCCO1 (stereo not given) | 23 | 41* | 10 | 5
CCc1ccc(S(=O)(=O)NCCc2cn3cccc(C)c3n2)s1 | -19 | nt | nt | nt
CCOC(=O)c1[nH]c(C)c(C(=O)N2CCc3ccccc32)c1C | 16 | 54* | 58 | -15
O=C(OCn1ncc(Br)c(Br)c1=O)c1ccc(F)cc1 | 90* | 81* | 28 | -7
CC(C)C(=O)Nc1ccc(NC(=O)c2ccccc2Cl)nc1 | 22 | 31 | 83* | -21
COc1ccc2cc(CN(CCO)C(=O)c3ccccc3F)c(=O)[nH]c2c1 | 100* | -1 | 1 | -3
COc1cc(N2CCCC2)c(OC)cc1/C=c1/sc2nc3ccccc3n2c1=O | nt | 22 | -13 | 31*
C=CCn1c(SCC(=O)OC)nc2sc3c(c2c1=O)CCN(C)C3 | -36 | 15 | 12 | -24
COC(=O)c1ccc(NS(=O)(=O)c2ccccc2)o1 | -40 | nt | nt | nt
